In the supplement of paper PMC9446081:
Hit rate of the full screen: of about 39,000 compounds, about 220 (0.56%) showed activity. This excerpt belongs to a sample that is enriched for actives. A number with no mark means an inactive call.

Tested on: Escherichia coli K-12 BW25113
Assay: relative growth (OD600 normalised to plate interquartile mean) (fraction); higher = less growth inhibition, active = 0.2 or less
Conditions: 50 µM; LB; incubation time: overnight (16-24 h)
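Also: Wild-type cells incubated without shaking, value is the mean of two biological replicates.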

| Structure (SMILES) | relative growth |
| --- | --- |
| C[C@@H]1CN([C@H](C)CO)C(=O)Cc2cc(NC(=O)Nc3ccc4c(c3)OCO4)ccc2O[C@@H]1CN(C)Cc1ccc(C(F)(F)F)cc1 | 1.02 |
| C[C@H]1COc2c(C3(N)CC3)c(F)cc3c(=O)c(C(=O)O)cn1c23 | 0.0591 (active) |
| N[C@@H](C(=O)N[C@@H]1C(=O)N2C(C(=O)O)=C(Cl)CC[C@H]12)c1ccccc1 | 0.0311 (active) |
| CN1CCN(c2c(F)cc3c(=O)c(C(=O)O)cn(CCF)c3c2F)CC1 | 0.0442 (active) |
| COc1ccc(C(=O)O)c(O)c1OC | 1.03 |
| C[C@H](CO)N1C[C@H](C)[C@@H](CN(C)Cc2ccccc2)OCCCC[C@H](C)Oc2ccc(NC(=O)CCC(F)(F)F)cc2C1=O | 0.999 |
| C[C@H](CO)N1C[C@H](C)[C@H](CN(C)C(=O)Nc2cccc3ccccc23)Oc2ncc(C#Cc3ccccc3)cc2C1=O | 0.961 |
| C[C@@H]1CN([C@@H](C)CO)C(=O)c2cc(NC(=O)C3CCCCC3)ccc2O[C@@H](C)CCCCO[C@H]1CN(C)Cc1ccc(C(=O)O)cc1 | 0.977 |
| C[C@H](CCC(=O)NCCS(=O)(=O)O)[C@H]1CC[C@H]2[C@@H]3[C@H](O)C[C@@H]4C[C@H](O)CC[C@]4(C)[C@H]3C[C@H](O)[C@]12C | 1.01 |
| C[C@@H]1CN([C@H](C)CO)C(=O)Cc2cc(NC(=O)Cn3cnnn3)ccc2O[C@H]1CN(C)Cc1ccncc1 | 0.971 |
| C[C@H]1CCCCO[C@H](CN(C)C(=O)Cc2ccccc2)[C@@H](C)CN([C@@H](C)CO)C(=O)c2cc(NC(=O)c3ccccc3)ccc2O1 | 1.03 |
| Cc1cc(-c2ccccc2)nc(-c2ccccc2)c1C | 0.937 |
| Nc1ccc(/C=C/c2ccccc2)cc1 | 0.999 |
| O=c1[nH]cc(Nc2ccccc2)c(=O)[nH]1 | 1.01 |
| C[C@@H]1CN([C@H](C)CO)C(=O)c2cc(NC(=O)Nc3ccc(C(F)(F)F)cc3)ccc2O[C@@H]1CN(C)Cc1ccc(-c2ccccc2)cc1 | 0.996 |
| CCC1OC(=O)C(C)C(OC2CC(C)(OC)C(O)C(C)O2)C(C)C(OC2OC(C)CC(N(C)C)C2O)C(C)(O)CC(C)C(=O)C(C)C(O)C1(C)O (stereo unspecified) | 0.408 |
| Cc1noc(C)c1S(=O)(=O)N(C)C[C@@H]1Oc2ccc(NS(C)(=O)=O)cc2CC(=O)N([C@@H](C)CO)C[C@H]1C | 1.01 |
| O=C(C[C@H]1C[C@@H]2c3cc(NC(=O)Cc4ccncc4)ccc3O[C@@H]2[C@@H](CO)O1)NCCN1CCCCC1 | 0.983 |
| C[N+](C)(C)CCCCCC[N+](C)(C)C.[Br-].[Br-] | 0.862 |
| C[C@H](CO)N1C[C@H](C)[C@@H](CN(C)Cc2cccc(F)c2)Oc2cc(C#CC3CC3)ccc2S1(=O)=O | 1.04 |
| CCNC(=O)c1csc(N)n1 | 0.971 |

| Structure (SMILES) | relative growth |
| --- | --- |
| O=C(C[C@H]1C[C@H]2c3cc(NC(=O)Cc4ccncc4)ccc3O[C@H]2[C@H](CO)O1)NCCN1CCCCC1 | 1.02 |
| COc1ccc(NC(=O)N(C)C[C@@H]2OCCCC[C@H](C)Oc3ccc(NS(=O)(=O)c4cccs4)cc3C(=O)N([C@H](C)CO)C[C@H]2C)cc1 | 0.941 |
| COc1ccc(NC(=O)Nc2ccc3c(c2)C(=O)N([C@@H](C)CO)C[C@H](C)[C@H](CN(C)C(=O)Nc2ccc4c(c2)OCO4)OCCCC[C@@H](C)O3)cc1 | 1.04 |
| CC(=O)OCC1=C[C@@H]2OC(=O)C3=CO[C@@H](O[C@H]4O[C@H](CO)[C@@H](O)[C@H](O)[C@H]4O)[C@H]1[C@@H]32 | 1.01 |
| CCCCCOc1ccc(-c2ccc(-c3ccc(C(=O)N[C@H]4C[C@@H](O)[C@@H](O)NC(=O)[C@@H]5[C@@H](O)[C@@H](C)CN5C(=O)[C@H]([C@@H](C)O)NC(=O)[C@H]([C@H](O)[C@@H](O)c5ccc(O)cc5)NC(=O)[C@@H]5C[C@@H](O)CN5C(=O)[C@H]([C@@H](C)O)NC4=O)cc3)cc2)cc1 | 1.12 |
| CC(=O)Nc1ncc([N+](=O)[O-])s1 | 0.923 |
| Cc1noc(C)c1NC(=O)N(C)C[C@@H]1Oc2c(NC(=O)c3ccncc3)cccc2C(=O)N([C@H](C)CO)C[C@@H]1C | 1 |
| Cc1cc(=S)oc2ccccc12 | 0.943 |
| COc1c(N2CCNC(C)C2)c(F)cc2c(=O)c(C(=O)O)cn(C3CC3)c12 (stereo unspecified) | 0.0431 (active) |
| Cc1cn([C@H]2CC[C@@H](CO)O2)c(=O)[nH]c1=O | 0.531 |
| CCC(=O)Nc1cnc(OC)nc1OC | 1.01 |
| C[C@H]1CN([C@@H](C)CO)C(=O)c2c(c3ccccc3n2C)-c2ccccc2CO[C@@H]1CN(C)S(=O)(=O)c1ccc(C(F)(F)F)cc1 | 1 |
| CCn1cc(C(=O)O)c(=O)c2cc(F)c(N3CCNCC3)cc21 | 0.0456 (active) |
| CN(C)[C@@H]1C(=O)[C@@H](C(=O)NCNCCCC[C@H](N)C(=O)O)C(=O)[C@@]2(O)C(=O)[C@@H]3C(=O)c4c(O)cccc4[C@@](C)(O)[C@H]3C[C@@H]12 | 0.977 |
| Nc1cc[nH]c(=O)n1 | 0.997 |
| C[C@H]1CN([C@@H](C)CO)C(=O)Cc2cc(NC(=O)CCN3CCOCC3)ccc2O[C@@H]1CN(C)Cc1ccccc1 | 1.01 |
| COc1ccc(-c2cnc3c(c2)C(=O)N([C@H](C)CO)C[C@H](C)[C@@H](CN(C)S(=O)(=O)c2ccc(OC)cc2)O3)cc1 | 1 |
| COCC#Cc1cnc2c(c1)C(=O)N([C@H](C)CO)C[C@H](C)[C@@H](CN(C)S(=O)(=O)c1ccccc1)O2 | 1 |
| C[C@@H]1CCCCO[C@H](CN(C)Cc2ccncc2)[C@H](C)CN([C@H](C)CO)C(=O)c2cc(NC(=O)Nc3ccccc3)ccc2O1 | 0.834 |
| CCC(=O)Nc1ccc2ccccc2c1 | 0.842 |
| NC(=O)N/N=C/c1ccc([N+](=O)[O-])o1 | 0.0425 (active) |

| Structure (SMILES) | relative growth |
| --- | --- |
| C[C@@H]1CN([C@H](C)CO)C(=O)c2cccc(NS(=O)(=O)c3ccc(Cl)cc3)c2O[C@H]1CN(C)C(=O)Nc1cccc2ccccc12 | 1.02 |
| CN(C)[C@@H]1C(=O)[C@@H](C(N)=O)C(=O)[C@@]2(O)C(=O)[C@H]3C(=O)c4c(O)cccc4C[C@H]3C[C@@H]12 | 0.972 |
| CON=C1CN(c2nc3c(cc2F)c(=O)c(C(=O)O)cn3C2CC2)CC1CN.CS(=O)(=O)O (stereo unspecified) | 0.0419 (active) |
| C[N+](C)(CCOc1ccccc1)Cc1ccccc1.O=C(O)c1cc2ccccc2c(Br)c1O | 0.944 |
| COc1ccccc1-c1cnc2c(c1)C(=O)N([C@@H](C)CO)C[C@@H](C)[C@H](CN(C)C(=O)c1cccnc1)O2 | 1.02 |
| C[C@H]1CN([C@@H](C)CO)C(=O)c2cccc(NS(=O)(=O)c3cn(C)cn3)c2O[C@@H]1CN(C)S(=O)(=O)c1cccs1 | 1.01 |
| NC(=O)[C@@H]1C(=O)C[C@@H]2C[C@@H]3Cc4cccc(O)c4C(=O)[C@@H]3C(=O)[C@]2(O)C1=O | 0.164 (active) |
| O=C(C[C@H]1CC[C@@H](NC(=O)c2cccnc2)[C@H](CO)O1)NCCN1CCCCC1 | 1 |
| O=C(C[C@@H]1C[C@H]2c3cc(NC(=O)Nc4ccc(C(F)(F)F)cc4)ccc3O[C@H]2[C@H](CO)O1)NCc1ccc(Cl)cc1 | 0.984 |
| NC[C@H]1OB(O)c2c(OCCO)ccc(Cl)c21 | 0.982 |
| Clc1nc(-c2ccccn2)nc2scc(-c3ccccc3)c12 | 0.979 |
| CC[C@H](C)[C@H](N)C1=N[C@H](C(=O)N[C@@H](CC(C)C)C(=O)N[C@H](CCC(=O)O)C(=O)N[C@H](C(=O)N[C@H]2CCCCNC(=O)[C@H](CC(N)=O)NC(=O)[C@@H](CC(=O)O)NC(=O)[C@H](Cc3cnc[nH]3)NC(=O)[C@@H](Cc3ccccc3)NC(=O)[C@H]([C@@H](C)CC)NC(=O)[C@@H](CCCN)NC2=O)[C@@H](C)CC)CS1 | 0.909 |
| Cl.O=C1CC2(CCCC2)CC(=O)N1CCCCN1CCN(c2ncccn2)CC1 | 0.0493 (active) |
| Cc1nnc(NCc2ccccc2)n(N)c1=O | 0.975 |
| Cc1noc(C)c1NC(=O)Nc1ccc2c(c1)C(=O)N([C@@H](C)CO)C[C@@H](C)[C@@H](CN(C)C(=O)c1ccccc1)OCCCC[C@@H](C)O2 | 0.977 |
| Cc1noc(C)c1NC(=O)Nc1ccc2c(c1)C(=O)N([C@@H](C)CO)C[C@@H](C)[C@H](CN(C)C(=O)Nc1ccc(C(F)(F)F)cc1)OCCCC[C@H](C)O2 | 1.02 |
| CO[C@H]1C[C@@H]2CC[C@@H](C)[C@@](O)(O2)C(=O)C(=O)N2CCCC[C@H]2C(=O)O[C@H]([C@H](C)C[C@@H]2CC[C@@H](OP(C)(C)=O)[C@H](OC)C2)CC(=O)[C@H](C)/C=C(\C)[C@@H](O)[C@@H](OC)C(=O)[C@H](C)C[C@H](C)/C=C/C=C\C=C\1C | 0.837 |
| COC1(NC(=O)CSCC#N)C(=O)N2C(C(=O)[O-])=C(CSc3nnnn3C)CSC21.[Na+] (stereo unspecified) | 0.0458 (active) |
| C[C@@H]1CN([C@H](C)CO)C(=O)c2cccc(NC(=O)Nc3cccc4ccccc34)c2O[C@H]1CN(C)S(=O)(=O)c1ccccc1 | 0.987 |
